Data: PubChem BioAssay (NCI)
Compounds without any hit were thinned out: in the full panel of roughly 83,000, 20% have a hit.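 Single-concentration screen, 48 h exposure, 96-well plates. Endpoint: percent growth. Below 10 = active.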 Unmarked numbers belong to inactive results. Active and inactive are the calls of the source.

Legend:
Assay in all cases: NCI-60 one-dose screen, 48 h (100 = growth as untreated, 0 = no growth, -100 = all killed)
Settings in all cases: 10 µM unless noted
NCI-H23 lung = system: NCI-H23 lung
NCI-H226 lung = system: NCI-H226 lung
NCI-H322M lung = system: NCI-H322M lung
HOP-62 NSCLC = system: HOP-62 NSCLC
NCI-H460 lung = system: NCI-H460 lung
HOP-92 NSCLC = system: HOP-92 NSCLC
NCI-H522 lung = system: NCI-H522 lung
A549/ATCC NSCLC = system: A549/ATCC NSCLC
786-0 renal = system: 786-0 renal
COLO 205 colon = system: COLO 205 colon
DU-145 prostate = system: DU-145 prostate
K-562 leukemia = system: K-562 leukemia
MALME-3M melanoma = system: MALME-3M melanoma
MDA-MB-231 breast = system: MDA-MB-231 breast
RXF 393 renal = system: RXF 393 renal
SF-268 CNS = system: SF-268 CNS
SF-295 CNS = system: SF-295 CNS
SF-539 CNS = system: SF-539 CNS
UACC-257 melanoma = system: UACC-257 melanoma
M14 melanoma = system: M14 melanoma

Row | Compound | growth (NCI-H23 lung) [%] | growth (NCI-H226 lung) [%] | growth (NCI-H322M lung) [%] | growth (HOP-62 NSCLC) [%] | growth (NCI-H460 lung) | growth (HOP-92 NSCLC) [%] | growth (NCI-H522 lung) [%] | growth (A549/ATCC NSCLC) [%] | growth (786-0 renal) [%] | growth (COLO 205 colon) [%] | growth (DU-145 prostate) [%] | growth (K-562 leukemia) [%] | growth (MALME-3M melanoma) [%] | growth (MDA-MB-231 breast) [%] | growth (RXF 393 renal) [%] | growth (SF-268 CNS) [%] | growth (SF-295 CNS) | growth (SF-539 CNS) [%] | growth (UACC-257 melanoma) [%] | growth (M14 melanoma) [%]
1 | Cc1cc(C(=O)c2ccccc2)cc(C)c1O | 98.2 | 99.2 | 101 | 95.2 | 110% | 74.3 | 104 | 102 | 100 | 103 | 113 | 94.7 | 94.1 | 124 | 116 | 102 | 107% | 90.4 | 115 | 103
2 | COc1cc(-c2ccc(NC(=O)CC(C)=O)c(OC)c2)ccc1NC(=O)CC(C)=O | 96 | 91.4 | 102 | 98 | 109% | 98.2 | 95.5 | 88.5 | 105 | 115 | 111 | 98 | 97.3 | 101 | 113 | 107 | 101% | 97.6 | 89.3 | 104
3 | COc1cccc(C(=O)O)c1OC | 109 | 89.8 | 95.6 | 89.4 | 101% | 92.5 | 87.2 | 98.1 | 96 | 101 | 111 | 107 | 103 | 99.2 | 115 | 105 | 87.5% | 96.4 | 97.6 | 103
4 | Oc1ccc2ccccc2c1CN1CCOCC1 | 104 | 105 | 112 | 122 | 115% | 102 | 110 | 99.7 | 109 | 106 | 124 | 118 | 121 | 109 | 128 | 102 | 110% | 81.4 | 120 | 98
5 | CCOC(=O)c1cc(Cl)c(O)c(Cl)c1 | 103 | 103 | 117 | 106 | 108% | 109 | 103 | 100 | 107 | 99.6 | 104 | 121 | 114 | 106 | 116 | 97.7 | 103% | 106 | 109 | 105
6 | C=CCC(OC(C)=O)c1ccc(OC)c(OC)c1 (stereo not given) | 109 | 119 | 105 | 110 | 106% | 108 | 92.1 | 104 | 115 | 113 | 121 | 116 | 124 | 128 | 124 | 97.8 | 101% | 108 | 103 | 108
7 | O=c1n(CC2CO2)c(=O)n(CC2CO2)n1CC1CO1 (stereo not given) | 55.2 | 85.9 | 94 | 46 | 4.78% (active) | 48.6 | 31.4 | 49.4 | 36.9 | 70.1 | 38.4 | 57.4 | 107 | 110 | 80.2 | 53.5 | -10.3% (active) | 18.8 | 86.6 | 48.1
8 | COc1nc(Nc2cccc(C(F)(F)F)c2)nc(OC)n1 | 97.2 | 96.8 | 96.9 | 98.8 | 106% | 92.4 | 75 | 102 | 96.8 | 109 | 105 | 87 | 116 | 90.7 | 102 | 98.4 | 88.4% | 98 | 121 | 113
9 | O=C(OC1CCCC1)c1ccccc1Cl | 106 | 104 | 99.7 | 97.1 | 101% | 96.2 | 93.1 | 105 | 101 | 107 | 109 | 106 | 102 | 97.3 | 112 | 104 | 100% | 98.6 | 109 | 101
